Reference: PubChem BioAssay (NCATS)
Records with an inconclusive call do not appear. Where a call stands in place of a potency, no number is given. Unmarked numbers belong to inactive results. Activity calls are given as the source filed them. Unless noted, calls follow the shape of the full dose curve.

Legend:
[1] = qHTS for Inhibitors of the Functional Ribonucleoprotein Complex (vRNP) of Lassa (LASV) Arenavirus: LASV Primary Screen - GLuc reporter signal (AID 1347082; calls by dose curve; tested in HEK293 reporter line; also: nearly all actives have a fitted effect of over 60% in size)
[2] = qHTS for Inhibitors of the Functional Ribonucleoprotein Complex (vRNP) of Lassa (LASV) Arenavirus: Viability assay - alamar blue signal for LASV Primary Screen (AID 1347083; calls by dose curve; tested in HEK293 reporter line; also: nearly all actives have a fitted effect of over 80% in size)
[3] = qHTS for Inhibitors of the Functional Ribonucleoprotein Complex (vRNP) of Lymphocytic Choriomeningitis Arenaviruses (LCMV): Viability assay - alamar blue signal for LCMV Primary Screen (AID 1347085; calls by dose curve; tested in HEK293 reporter line; also: nearly all actives have a fitted effect of over 80% in size)
[4] = target: Nucleoprotein (Lymphocytic choriomeningitis virus (strain Armstrong)) (UniProt P09992); test: qHTS for Inhibitors of the Functional Ribonucleoprotein Complex (vRNP) of Lymphocytic Choriomeningitis Arenaviruses (LCMV): LCMV Primary Screen - GLuc reporter signal (AID 1347086); also: nearly all actives have a fitted effect of over 70% in size
Sequence of Nucleoprotein (Lymphocytic choriomeningitis virus (strain Armstrong)) (P09992 whole entry, looked up): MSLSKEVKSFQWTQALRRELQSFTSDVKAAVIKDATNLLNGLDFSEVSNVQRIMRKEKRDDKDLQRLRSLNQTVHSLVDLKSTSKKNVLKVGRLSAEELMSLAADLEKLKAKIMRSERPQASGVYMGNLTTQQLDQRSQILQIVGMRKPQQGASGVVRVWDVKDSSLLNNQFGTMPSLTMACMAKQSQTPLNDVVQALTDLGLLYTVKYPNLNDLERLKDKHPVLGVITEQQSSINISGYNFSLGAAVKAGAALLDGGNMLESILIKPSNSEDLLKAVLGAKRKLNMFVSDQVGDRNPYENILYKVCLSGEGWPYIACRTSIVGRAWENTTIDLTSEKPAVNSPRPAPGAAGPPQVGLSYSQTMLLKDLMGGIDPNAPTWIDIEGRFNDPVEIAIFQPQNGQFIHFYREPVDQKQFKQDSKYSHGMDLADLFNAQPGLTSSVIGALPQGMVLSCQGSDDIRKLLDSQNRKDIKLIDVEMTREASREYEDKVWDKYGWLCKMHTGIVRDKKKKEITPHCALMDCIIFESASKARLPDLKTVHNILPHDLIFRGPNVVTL
Potency is read from the fitted curve at half-maximal effect.

SMILES | Potency [1] | Potency [2] | Potency [3] | Potency [4]
COc1c2c(nc3occc13)C(CCC(C)(C)O)(OC)C(O)CC2 (centres undefined) | inactive | inactive | inactive | inactive
O=C(C=Cc1ccc(O)cc1)c1ccc(O)cc1O | inactive | inactive | inactive | –
CNC(=O)Nc1ccc(Cl)c(Cl)c1 | inactive | inactive | – | –
COc1cc2c(cc1CC=C(C)C)C(=O)C[C@@H](c1ccc(O)cc1)O2 | inactive | inactive | inactive | inactive
Nc1nc2c(cnn2CCc2ccccc2)c2nc(-c3ccco3)nn12 | inactive | inactive | inactive | inactive
CC1=CC=C(C(C)C)CC1 | inactive | inactive | inactive | inactive
CCCCCCC1CCC(=O)O1 (centres undefined) | inactive | inactive | inactive | –
CC12CCC(=O)C=C1CCC1C2C(O)CC2(C)C(O)CCC12 (centres undefined) | inactive | inactive | inactive | inactive
C=C(C)C(Cc1c(OC)ccc(C(=O)/C=C/c2ccc(O)cc2)c1O)OO (centres undefined) | inactive | inactive | inactive | –
CC(C)=CCCC(C)C=O (centres undefined) | inactive | inactive | inactive | inactive
CN[C@@H]1CN(c2ccc3c(=O)c(C(=O)O)cn(-c4nccs4)c3n2)C[C@@H]1OC | inactive | 10600 nM (active) | 15000 nM (active) | –
Nc1ccn([C@@H]2O[C@H](CO)[C@H](O)C2(F)F)c(=O)n1 | inactive | 968 nM (active) | 968 nM (active) | –
C=CC(C)(CCC=C(C)C)OC(=O)c1ccccc1 (centres undefined) | inactive | inactive | inactive | inactive
COC(=O)c1ccc2c(c1)C(NC(C)=O)CCc1cc(OC)c(OC)c(OC)c1-2 (centres undefined) | inactive | inactive | – | –
O=C1NC(=O)C(=Cc2ccc3nccc(-c4ccncc4)c3c2)S1 | 432 nM (active) | 109 nM (active) | 273 nM (active) | –
CCCCCCC[C@@H](C/C=C/CCC(=O)N(C)C/C(=C/Cl)C/C(=C\C(=O)N1C[C@H](O)CC1=O)OC)OC | inactive | inactive | inactive | –
Cc1cnn(C)c1C(=O)Nc1cc(Nc2ccc3c(C=Cc4ccccn4)n[nH]c3c2)ccc1F | 21700 nM (active) | 19300 nM (active) | – | –
COc1cc2nc(-c3cc(F)ccc3O)nc(N[C@@H]3CNC[C@@H]3C(C)(C)O)c2cc1OC | 1370 nM (active) | 1090 nM (active) | 8630 nM (active) | –

SMILES | Potency [1] | Potency [2] | Potency [3] | Potency [4]
CC(C)(O)CC(=O)NCCn1ccc2ncnc(Nc3ccc(Oc4cccc(C(F)(F)F)c4)c(Cl)c3)c21 | inactive | inactive | 769 nM (active) | –
COc1ccnc2[nH]cc(C(=O)C(=O)N3CCN(C(=O)c4ccccc4)C[C@@H]3C)c12 | inactive | inactive | – | –
COc1c2c(nc3occc13)C(CC=C(C)C)(OC)C(=O)C=C2 (centres undefined) | inactive | inactive | inactive | inactive
O=c1ccn([C@@H]2O[C@H](COP(=O)(O)O)[C@@H](O)[C@H]2O)c(=O)[nH]1 | inactive | inactive | – | –
CCCCCC(=O)N[C@@H](c1ccccc1)[C@@H](O)C(=O)O[C@H]1C[C@@]2(O)[C@@H](OC(=O)c3ccccc3)C3[C@](C)(C(=O)[C@H](O)C(=C1C)C2(C)C)[C@@H](OC1OCC(O)C(O)C1O)C[C@H]1OC[C@@]31OC(C)=O (some centres undefined) | inactive | inactive | – | –
CC1C(=O)OC2C1CCC1(C)CCC(=O)C(C)C21 (centres undefined) | inactive | inactive | inactive | inactive
CC(=O)OC1CCC2(C)C(COc3ccc4ccc(=O)oc4c3)C(C)(O)CCC2C1(C)C (centres undefined) | inactive | inactive | inactive | –
Cc1cc(Nc2ncc3c(n2)N(C)C(=O)N(c2cc(NC(=O)c4cccc(C(F)(F)F)c4)ccc2C)C3)n(C)n1 | 3850 nM (active) | 611 nM (active) | 1530 nM (active) | –
O=C(O)CCNc1cc(N2CCc3ccccc3CC2)nc(-c2ccccn2)n1 | inactive | inactive | – | –
CCC(=C(CC)c1ccc(O)cc1)c1ccc(O)cc1 | inactive | 15.3 nM (active) | 13.7 nM (active) | –
COc1cc2oc(=O)ccc2c(OC)c1CC(O)C(C)(C)O (centres undefined) | inactive | inactive | inactive | inactive
COC(=O)[C@@]1(C)CC[C@]2(C)CC[C@@]3(C)C(=CC(=O)C4[C@@]5(C)CC[C@H](O)C(C)(C)[C@@H]5CC[C@]43C)[C@H]2C1 (some centres undefined) | inactive | inactive | inactive | inactive
Cn1c(=O)c(-c2ccccc2)c(O)c2ccccc21 | inactive | inactive | inactive | inactive
COc1cc2c(c(OC)c1OC)-c1c(cc3c(c1OC)OCO3)CC(C)C(C)C2 (centres undefined) | inactive | inactive | inactive | inactive
C[C@@H](C[C@@H](O)[C@H](O)C(C)(C)O)[C@@H]1CC[C@]2(C)C3=CC[C@H]4C(C)(C)C(=O)CC[C@]4(C)[C@H]3CC[C@@]12C | inactive | inactive | inactive | inactive
O=C(NCCCCNCCCNC(=O)c1ccccc1)c1ccccc1 | inactive | inactive | inactive | inactive
Cn1c2ccccc2c2c3c(c4c5ccccc5n(CCC#N)c4c21)CNC3=O | 8630 nM (active) | 485 nM (active) | 3850 nM (active) | 6110 nM (active)
